From PubChem BioAssay (Tox21) come the findings set out here.

Test [1] can be described thus: qHTS RealTime-Glo MT Cell Viability Assay in HepG2 cells - 8 hour (AID 1224873). Also: nearly all actives have a fitted effect of over 55% in size. Put shortly:
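HepG2 cells mixed with RealTime-Glo MT reagents (NanoLuc plus cell-permeant prosubstrate) were seeded at 600 cells/well, incubated 5 h at 37 C/5% CO2, then pinned with compounds in DMSO; nonlytic luminescence tracked viability during 40 h treatment.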

Test [2] can be described thus: qHTS RealTime-Glo MT Cell Viability Assay in HEK293 cells - 40 hour (AID 1224874). Also: nearly all actives have a fitted effect of over 50% in size. Particulars: RealTime-Glo luminescence; max response: hits give low values. A digest of the protocol:
(§1)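 HEK293 cells mixed with RealTime-Glo reagents (NanoLuc plus cell-permeant prosubstrate) at 600 cells/well, preincubated 5 h at 37 C/5% CO2, then given 23 nL compound in DMSO. Nonlytic luminescence from viable cells was read at 0, 8, 16, 24, 32 and 40 h.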
In general terms: In qHTS, concentration-response curves come from the screen itself.

Test [3] in a line: A CellTox Green Cytotoxicity Assay to monitor cytotoxicity in HEK293 cells - 24 hour (AID 1224875). Also: nearly all actives have a fitted effect of over 45% in size. As to activity change: series mostly up to about 77 µM. A digest of the protocol:
(§2)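 HEK293 cells premixed with CellTox Green dye were seeded at 600 cells/well and left 5 h at 37 C/5% CO2 before pin transfer of 23 nL compound in DMSO. Fluorescence from dye bound to dead-cell DNA was read during 40 h treatment.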

Test [4] in a line: qHTS RealTime-Glo MT Cell Viability Assay in HepG2 cells - 32 hour (AID 1224877). Also: nearly all actives have a fitted effect of over 55% in size. A digest of the protocol:
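Compound treatment began 5 h after plating HepG2 cells (600/well) with NanoLuc luciferase and prosubstrate. Plates stayed at 37 C for 40 h; luminescence was captured at six time points, 0 h through 40 h.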

Test [5] can be described thus: A CellTox Green Cytotoxicity Assay to monitor cytotoxicity in HepG2 cells - 24 hour (AID 1224878). Also: nearly all actives have a fitted effect of over 45% in size. A digest of the protocol:
(§3)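 HepG2 cells were seeded together with the CellTox Green dye at 600 cells/well, left 5 h at 37 C/5% CO2, then given compounds in DMSO. Fluorescence from dye bound to dead-cell DNA was read repeatedly over 40 h of treatment at 37 C.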

A short description of test [6]: A CellTox Green Cytotoxicity Assay to monitor cytotoxicity in HepG2 cells - 40 hour (AID 1224879). Also: nearly all actives have a fitted effect of over 40% in size. A digest of the protocol:
as §3

A short description of test [7]: qHTS RealTime-Glo MT Cell Viability Assay in HEK293 cells - 0 hour (AID 1224880). Also: nearly all actives have a fitted effect of over 45% in size. As to activity change, negative = cytotoxicity: top concentration of the series differs between compounds. Put shortly:
as §1

A short description of test [8]: A CellTox Green Cytotoxicity Assay to monitor cytotoxicity in HEK293 cells - 32 hour (AID 1224881). Also: nearly all actives have a fitted effect of over 40% in size. Put shortly: as §2
Test [9] is described as follows: A CellTox Green Cytotoxicity Assay to monitor cytotoxicity in HepG2 cells - 16 hour (AID 1224876). Also: nearly all actives have a fitted effect of over 45% in size. Put shortly: as §3

Values joined by “and” are separate entries in the source; they are usually repeats but may differ in a detail not shown here. Equal entries are not always repeated. Results filed as inconclusive are left out. Unmarked numbers belong to inactive results. Active and inactive are the calls of the source. Calls follow the shape of the dose curve; as a rule, active = well fitted curve in the direction sought with a large enough effect in the repeat runs; inconclusive = weak or mixed curves; inactive = no such curve, though single readings can be large; an effect the other way counts as inactive or inconclusive.
% is scaled to controls: 0 for no effect and ±100 for the full control effect; potency is read from the fitted curve at half-maximal effect.

`CCCCCCCCCCCCCC[N+](C)(C)Cc1ccccc1`: the Potency is 55.8 µM (active) and 21.3 µM (active) in [1]; 3.14 µM (active) and 3.01 µM (active) and 1.58 mM (active) in test [2]; 39.5 µM (active) and 21.3 µM (active) and 17.8 mM (active) in test [3]; 24.9 µM (active) and 13.4 µM (active) in test [4]; 39.5 µM (active) and 16.9 µM (active) and 17.8 mM (active) in [5]; 22.2 µM (active) and 15.1 µM (active) and 14.1 mM (active) in [6]. The Potency in test [8] was 39.5 µM (active) and 19 µM (active) and 17.8 mM (active). In [7], the Potency entry was “inactive”.

Turning to `Cc1nc2n(c(=O)c1CCN1CCC(c3noc4cc(F)ccc34)CC1)CCCC2`, the Potency result in test [1], in test [3], in test [9], in [4], in [5] and in test [6] was “inactive” each time. Also, the Potency result in test [7] and in [8] was “inactive” in each case. Moreover, the Potency in test [2] is 3.01 µM (active).

As to `O=C(O)Cc1ccccc1Nc1c(Cl)cccc1Cl`, the Potency result in test [1], in [3], in test [9], in test [4], in [5] and in test [6] was “inactive” in each case. For the same compound, the Potency result in test [7] and in test [8] was “inactive” in each case. Further, in test [2], the max response was 15.1% and 6.54%.

With `Clc1ccnc(Cl)n1`, the Potency entry in [1], in test [3], in test [9], in test [4], in [5] and in test [6] was “inactive” in each case. Moreover, the Potency result in test [7] and in [8] was “inactive” in each case. In addition, in test [2], the max response is 11.8%.

As to `CCN1C(=O)c2ccccc2C1Nc1ccc(OCCN2CCCCC2)cc1` (centres undefined), the Potency entry in test [1], in test [3], in test [4], in test [5], in [6] and in test [7] was “inactive” in each case. The Potency entry in test [8] was “inactive”. Moreover, the Potency in test [2] was 4.77 µM (active).

As for `CCCCCc1ccc(Cl)cc1`, the Potency result in test [1], in [3], in test [9], in test [4], in test [5] and in [6] was “inactive” throughout. For the same compound, the Potency entry in test [7] and in [8] was “inactive” each time. Further, the Potency in test [2] is 15.5 µM (active).

Consider `CCCCC/C=C\C/C=C\CCCCCCCC(=O)O`, for which the Potency entry in [1], in [3], in test [9], in test [4], in test [5] and in [6] was “inactive” each time. Moreover, the Potency result in test [7] and in [8] was “inactive” each time. The max response in test [2] is 6.43% and 5.51%.

For `CCc1oc2ccccc2c1C(=O)c1cc(I)c(O)c(I)c1`, the Potency result in test [1], in [3], in test [9], in [4], in [5] and in test [6] was “inactive” in each case. Besides, the Potency entry in test [7] and in test [8] was “inactive” in each case. The max response in test [2] was -23.8%.

In the case of `NC[C@H]1O[C@H](O[C@H]2[C@H](O[C@@H]3O[C@H](CO)[C@@H](O)[C@H]3O)C(O)[C@H](N)C[C@@H]2N)[C@H](N)[C@@H](O)[C@@H]1O` (some centres undefined), the viability change, negative = cytotoxic in [1] is 2.91% [at 6.97 µM]. In addition, the max response in test [2] is 4.82%. For the same compound, in [3], the activity change was -9.09% [at 6.97 µM, hits give high values]. Also, the figures for the cytotoxicity increase in test [9], in [6] and in test [8] were 11% [at 6.97 µM], 9.38% [at 6.97 µM] and -11.8% [at 6.97 µM], respectively. The activity change, negative = cytotoxic in test [4] was 0.467% [at 6.97 µM]. The cytotoxicity in test [5] is 9.58% [at 6.97 µM]. Besides, the activity change, negative = cytotoxicity in test [7] is 10.7% [at 6.97 µM].

As to `O=C1OC2(c3ccc(O)cc3Oc3cc(O)ccc32)c2ccc(N=C=S)cc21`, the Potency in [3] was 17.7 µM (active); in [9] it was 15.8 µM (active); in [5], 15.8 µM (active); in [6] it was 15.8 µM (active); in test [7], 44.4 µM (active); in [8] it was 17.7 µM (active).

For `CN1CCN(Cc2cc(-c3ccc4[nH]c(=O)oc4c3)co2)[C@@H](c2ccc(F)cc2)C1`, the Potency in [2] is 26.5 µM (active); in test [5], 42 µM (active); in test [6], 42 µM (active). Besides, the Potency entry in test [3], in test [7] and in test [8] was “inactive” in each case.

Turning to `CCCCC(CC)CN1CN(CC(CC)CCCC)CC(C)(N)C1` (centres undefined), the Potency in test [2] was 9.52 µM (active); in test [3], 10.7 µM (active); in [9] it was 19 µM (active); in test [4] it was 16.9 µM (active); in test [5], 19 µM (active); in [6] it was 19 µM (active).

As for `Cc1cc(C)c(/C=C2\C(=O)Nc3ccccc32)[nH]1`, in test [2], the max response is -3.94%. In addition, the Potency in test [3] is 10.7 µM (active); in test [9], 16.9 µM (active); in test [5], 19 µM (active); in [6], 19 µM (active); in test [8], 10.7 µM (active). The Potency result in test [4] and in [7] was “inactive” in each case.

Regarding `Cc1ccc(O)c(N)c1`, the Potency entry in test [1], in [3], in [4] and in test [8] was “inactive” each time.

For `OC12N=C(c3ccccc3)SC1Cc1cc(Cl)ccc12` (centres undefined), the Potency result in [1], in test [3], in test [9], in [4], in test [7] and in test [8] was “inactive” in each case.

Turning to `CCC(=O)C(=O)CC`, the Potency entry in test [1], in [3], in test [9], in test [4], in [5] and in [6] was “inactive” in each case. Also, the Potency result in test [7] and in test [8] was “inactive” in each case.

Regarding `c1ccc(C(O[C@@H]2CCCN(CCc3ccc4c(c3)OCO4)C2)c2ccccc2)cc1`, the Potency entry in test [3], in [9], in [4], in test [5] and in test [7] was “inactive” each time.

For `CCO[C@@H]1O[C@H](C(COCc2ccccc2)OCc2ccccc2)[C@H](OCc2ccccc2)[C@H]1O` (some centres undefined), the Potency entry in test [3], in test [9], in test [4], in test [5] and in [7] was “inactive” each time.

Consider `OCC(F)(F)F`, for which the max response in test [2] is 19.1%. Also, the Potency entry in test [3], in [9], in test [4], in test [5], in [6] and in [7] was “inactive” each time. For the same compound, the Potency entry in test [8] is “inactive”.

For the compound `Nc1cc(Cl)c(O)c(Cl)c1`, in test [2], the max response is -1.5%. In addition, the Potency result in test [3], in test [9], in [4], in [5], in [6] and in test [7] was “inactive” in each case.

Regarding `CC[N+](CC)(CC)CCOC(=O)C(C1CCCC1)C1CCCC1`, the Potency entry in test [1], in [3], in [9], in [4], in [5] and in test [6] was “inactive” in each case. Also, in test [7], the Potency result is “inactive”.

As for `C/C=C/C=C/COC(=O)C(C)C`, the Potency entry in [1], in test [3], in test [9] and in test [7] was “inactive” each time. Also, the Potency in test [6] was 43.6 µM (active).

Regarding `OCCN1CCN(CCCN2c3ccccc3Sc3ccc(C(F)(F)F)cc32)CC1`, the figures for the Potency in [2], in test [5] and in test [6] were 23.9 µM (active), 26.8 µM (active) and 26.8 µM (active), respectively.

For `CC[N+](CC)(CC)CCOc1ccc(/C=C/c2ccccc2)cc1`, the Potency entry in test [1], in test [9], in [5] and in test [7] was “inactive” throughout. Further, the values for the Potency in [4] and in test [8] were 26.8 µM (active) and 6.74 µM (active), respectively.
